The target of this test is Fibroblast growth factor 2 (Homo sapiens) (UniProt P09038). Briefly: FGF2 binders on small-molecule microarrays, primary screen, biochemical, small-molecule microarray, 635/667 nm fluorescence (AID 1133). Conditions: small-molecule microarray binding, FGF2, fluorescence 635/667; higher = more signal.
Chain of Fibroblast growth factor 2 (Homo sapiens) (P09038 whole entry, looked up): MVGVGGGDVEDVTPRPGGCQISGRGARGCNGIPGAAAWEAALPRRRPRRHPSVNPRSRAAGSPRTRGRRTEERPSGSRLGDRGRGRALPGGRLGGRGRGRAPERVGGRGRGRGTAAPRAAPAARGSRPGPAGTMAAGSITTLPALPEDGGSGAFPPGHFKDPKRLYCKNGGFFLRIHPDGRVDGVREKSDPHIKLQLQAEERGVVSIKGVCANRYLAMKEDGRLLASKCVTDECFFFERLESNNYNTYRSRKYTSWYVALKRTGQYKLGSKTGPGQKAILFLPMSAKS
In turn, `CC(C)C(O)C1C=CC2C(=O)N(C)C(=O)C2N1Nc1ccccc1` (stereo not given) showed a composite z-score of 0.0704. Then `C=CC[C@]12N=C(c3ccc(OCCCO)cc3)O[C@H]1c1ccccc1N(C)C2=O`, with 0.837; and `CC(C)(C)OC(=O)CC[C@]1(C(=O)O)N=C(c2ccc(OCCCO)cc2)O[C@H]1c1ccccc1CN=[N+]=[N-]`, with 0.13. Then `COc1ccc(NN2C(C(O)c3ccco3)C=CC3C(=O)N(C4CCCCC4)C(=O)C32)cc1` (stereo not given), with 0.484. Then `CCOC(=O)[C@H]1C/C=C/C[C@H](C(=O)OCC)C(=O)O[C@H]2[C@@H](OC)O[C@H](CO)[C@@H](OC(=O)CCc3ccccc3)[C@@H]2OC1=O`, with -0.924; and `COCCOC(=O)N1C(=O)[C@@]2(c3cc(C#CCNC(N)=O)ccc31)[C@H](C(=O)N1CCCCCCC1)[C@H]1C(=O)O[C@H](c3ccccc3)[C@H](c3ccccc3)N1[C@@H]2c1ccc(O)cc1`, with 1.24. For the molecule `O=C1c2ccccc2[C@](Cc2ccccc2I)(C(=O)NCc2ccccc2)[C@H](c2ccc(CO)cc2)N1C1CCCCC1`, the composite z-score is 1.93. As for `C=CCOC(=O)[C@H]1[C@@H]2C(=O)O[C@@H](c3ccccc3)[C@@H](c3ccccc3)N2[C@@H](c2ccc(OCCOC(=O)[C@H]3C[C@H]4C(=O)N[C@@H](Cc5ccccc5)C(=O)N4[C@H]3c3ccc(O)cc3)cc2)[C@]12C(=O)Nc1ccc(I)cc12`, the figure is 1.29; as for `COCCCNC(=O)[C@@]1(Sc2ccc(C)cc2)CC(=O)N(Cc2cc(C(F)(F)F)cc(C(F)(F)F)c2)[C@@H]1c1ccc(CO)cc1`, 0.686.

Molecule `C=CCN1C(=O)[C@@]2(CCC(=O)OC(C)(C)C)N=C(c3ccc(OCCCO)cc3)O[C@H]2c2ccccc21` yielded a composite z-score of 0.898.

Source of the values: PubChem BioAssay.
